# In the library only some 19% were active in any assay of this set; here they are far more common.
# DT40 TDP1 CPT – qHTS for Inhibitors of human tyrosyl-DNA phosphodiesterase 1 (TDP1): qHTS in cells in presence of CPT; chicken DT40 Tdp1-/-;hTDP1 cells + 20 nM CPT, ATP luminescence, 48 h; Potency, µM (top dose mostly 46.2 µM), without a hit: at the highest dose activity change, negative = growth inhibition, usual class: inhibitors; 420,000 compounds, 12% hits; AID 686979, 2013; also: nearly all actives have a fitted effect of over 55% in size
#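 Chicken DT40 Tdp1-/- cells stably complemented with human TDP1 were seeded at 400 cells/well in medium containing 20 nM camptothecin, exposed to pin-transferred compounds, and grown at 37 °C for at least 48 hr. Viability was read as ATP luminescence.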
# HT1080-NT tox – qHTS for induction of synthetic lethality in tumor cells producing 2HG: qHTS for the HT-1080-NT fibrosarcoma cell line; Potency, µM (highest dose often 46.1 µM), for the others: at the highest dose activity, negative = less viability, actives largely listed as cytotoxic; 360,000 compounds, 1.6% hits; HT-1080-NT fibrosarcoma viability, CellTiter-Glo ATP luminescence, 48 h;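 also: NT is the 2HG producing partner of a matched IDH1 knockdown line; 0% = DMSO-treated cells and -100% = media-only wells without cells; nearly all actives have a fitted effect of over 55% in size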
#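 Luminescent CellTiter-Glo readout after 48 hours of compound exposure at 37 degrees C defined viability of HT-1080-NT cells. Activity was normalized to DMSO wells and cell-free media wells; concentration-response curves were fitted and assigned curve classes.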
# KB-3-1 cytotox – qHTS assay for MDR1-selective chemotherapeutics: Primary screen using the parental adenocarcinoma cell KB-3-1 | KB-3-1 viability, CellTiter-Glo ATP luminescence, 72 h | Potency, µM (top dose mostly 46.1 µM), usual class: cytotoxic | 400,000 compounds, 1.4% hits | AID 1347075, 2019; also: nearly all actives have a fitted effect of over 60% in size
#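 Luminescent ATP read-out (CellTiter-Glo) measures survival of drug-naive KB-3-1 cells after 72 h compound exposure at 37 °C. Titration series was screened from lowest to highest concentration, with DMSO vehicle plates as background controls.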
# HT1080 IDH1KD tx – qHTS for induction of synthetic lethality in tumor cells producing 2HG: qHTS for the HT-1080-IDH1KD cell line; HT-1080 IDH1 knockdown viability, ATP luminescence, 48 h; Potency, µM (top dose mostly 46.1 µM), inactives show at the highest dose activity, negative = toxicity, usual class: cytotoxic; 360,000 compounds, 2% hits; AID 686971, 2013;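 also: 0% = DMSO wells and -100% = cell-free medium wells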
#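 HT-1080-IDH1KD cells (IDH1 knocked down), 750/well in RPMI with 5% FBS, treated with compound 48 h at 37 degrees C. Viability by CellTiter-Glo luminescence, normalised to DMSO and no-cell wells; concentration-response curves classed.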
# DT40 TDP1 no CPT – qHTS for Inhibitors of human tyrosyl-DNA phosphodiesterase 1 (TDP1): qHTS in cells in absence of CPT; DT40 Tdp1-/- hTDP1 cells, no CPT, ATP luminescence, 48 h; 420,000 compounds, 15% hits; AID 686978, 2013; Potency, µM (doses to about 46.2 µM), without a hit: top-dose activity change, negative = growth inhibition, actives largely listed as inhibitors; also: nearly all actives have a fitted effect of over 55% in size
#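 Growth kinetics read by CellTiter-Glo luminescence after ≥48 hr at 37 °C. Cells: DT40 Tdp1-/- stably carrying human TDP1, 400 per well, compound exposure in the absence of CPT (DMSO vehicle).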
# KB-V1 cytotox – qHTS assay for MDR1-selective chemotherapeutics: Primary screen using the drug-selected MDR subline cells KB-V1; 400,000 compounds, 3.4% hits; Potency, µM (series often up to 46.1 µM), usual class: cytotoxic; KB-V1 MDR cells viability, CellTiter-Glo, 72 h; also: nearly all actives have a fitted effect of over 60% in size
#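 Cytotoxicity via CellTiter-Glo luminescence after 72 h compound exposure at 37 degrees C. Cells: drug-selected KB-V1 line, DMEM phenol-red free plus 10% FBS. Compounds tested at multiple concentrations; normalized data fitted to concentration-effect curves.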
# An asterisk follows results filed as active; i = inactive; ? = inconclusive; · = not tested or not shown; [ ] = dose if it differs, or a comment. Calls follow the shape of the dose curve; as a rule, active = well fitted curve in the direction sought with a large enough effect; inconclusive = small, poorly fitted or top-dose-only effect, or another doubt; inactive = no such curve, though single readings can be large; an effect the other way counts as inactive or inconclusive. Unless noted, % is scaled to controls: 0 for no effect and ±100 for the full control effect; potency is read from the fitted curve at half-maximal effect.
SMILES,DT40 TDP1 CPT,HT1080-NT tox,KB-3-1 cytotox,HT1080 IDH1KD tx,DT40 TDP1 no CPT,KB-V1 cytotox
COc1ccccc1CNC(=O)Cn1c(=O)nc(-c2ccccc2F)c2cc(Cl)ccc21,?,·,·,·,6.51µM*,·
Clc1ccc(-c2nc3ccc(Cl)cn3c2Cc2cccc(Cl)c2)cc1,?,?,i,?,?,i
COc1cccc(OCCNC(=O)c2cc(OC)c(OC)c(OC)c2)c1,?,-4.7%,i,-4.8%,13µM*,i
Cc1ncsc1C(=O)NCc1ccc(N2CCCC2=O)cc1,?,6.4%,i,0.6%,-28.2%,16.4µM*
CC(C)=C1SC(N2CCN(c3cccc(Cl)c3)CC2)=NC1=O,?,-3.8%,i,-17.7%,?,i
O=C(NCc1ccc(Cl)cc1)c1cnc(N2CCCCC2)c2ccccc12,?,·,i,·,?,i
O=C(c1ccccc1Sc1cccc2ccccc12)N1CCOCC1,13µM*,-12.2%,i,-1.4%,20.6µM*,i
COc1ccc(-c2nc3c4ccccc4ccn3c2CN2CCOCC2)cc1OC,14.6µM*,-14.4%,i,5.6%,?,16.4µM*
CC(NC(=O)c1ccc2c(=O)n3c(nc2c1)CCCCC3)c1ccccc1 (stereo not drawn),-3.5%,-27.5%,i,-7.5%,-28.1%,?
CCNC(=O)CSc1nc2cc([N+](=O)[O-])ccc2n1-c1cccc(C(F)(F)F)c1,?,-9.9%,i,0.8%,?,i
Cc1cc(=O)oc2cc(OCC3CC(c4ccccc4)=NO3)ccc12 (stereo not drawn),16.4µM*,11.2µM*,7.31µM*,?,18.4µM*,8.2µM*
CCC(CC)c1nnc(NC(=O)c2c(C)nn(Cc3ccccc3Cl)c2C)s1,23.1µM*,-18.6%,i,2.1%[9.24 µM],-26.4%,?
Cc1c(NS(=O)(=O)c2ccc(N3CCCCC3)c([N+](=O)[O-])c2)c(=O)n(-c2ccccc2)n1C,4.3%,15.8%,i,21.2%,-3.4%,?
O=C(Cc1ccc(Cl)cc1)Nc1ccccc1N1CCN(C(=O)c2ccccc2)CC1,?,-16.3%,i,-29.7%,20.6µM*,?
CC(C)COc1ccc(CN=C(N)N=C(N)N)cc1Cl,6.51µM*,?,13µM*,?,4.11µM*,i
O=C(/C=C/c1ccccc1)NC(=S)Nc1ccccc1O,?,-7.8%,i,-12.9%,20.6µM*,i
CCn1nc(C)c2c(-c3ccccc3)cc(=O)n(C(C)C(=O)NCc3ccc(C)cc3)c21 (stereo not drawn),18.4µM*,·,i,·,?,i
CC1=C(C(=O)NCc2ccc(Cl)cc2)C2(CCCCC2)OC1=O,?,·,·,·,-25.5%,·
Cc1ccc(C(CC(=O)NCC2(c3ccccc3)CCCC2)c2ccccc2)c(O)c1 (stereo not drawn),23.1µM*,·,?,·,16.4µM*,?
COc1ccccc1N1CCN(C(=O)c2ccc(-c3nc4ccccc4s3)o2)CC1,23.1µM*,-19.9%,i,-17.6%,16.4µM*,?
Cc1ccc2c(c1)c1c(c(=O)n(Cc3ccccc3)c(=O)n1Cc1cccc(F)c1)n2C,?,·,i,·,?,i
CCOC(=O)c1c(NC(=O)CN2CCCc3ccccc32)sc(C)c1C,?,-13.5%,?,?,?,i
COc1cc(/C=N/NC(=S)NC2CC3C=CC2C3)cc(OC)c1OC (stereo not drawn),?,-7.7%,i,-22.6%,?,?
Clc1cccc(Cc2c(-c3ccco3)nc3ccc(Cl)cn23)c1,20.6µM*,23.1µM*,i,18.4µM*,23.1µM*,i
Cc1ccc2ccc(C(Nc3ccccc3)c3ccccc3)c(O)c2n1 (stereo not drawn),10.3µM*,-7.8%,4.11µM*,?,6.51µM*,?
SMILES,DT40 TDP1 CPT,HT1080-NT tox,KB-3-1 cytotox,HT1080 IDH1KD tx,DT40 TDP1 no CPT,KB-V1 cytotox
COc1ccccc1CNc1ncnc2nc[nH]c12,?,-0.5%,?,-9.6%,?,i
COc1ccc(CNC(=O)CSc2ncc3c(n2)-c2cc(Cl)ccc2N(Cc2ccccc2)S3(=O)=O)cc1OC,14.6µM*,·,i,·,11.6µM*,i
O=C(Nc1ncc([N+](=O)[O-])s1)c1cccs1,18.4µM*,23.1µM*,?,20.6µM*,10.3µM*,16.4µM*
Cc1ccccc1S(=O)(=O)NC1OC(=O)C(Oc2ccccc2)=C1Br (stereo not drawn),-6.7%,15.6%,i,17.9%,2.5%,i
COCCNCCCOc1ccc(Cl)cc1Br,?,?,i,?,16.4µM*,i
CN1CCN(c2ccc(C(=O)c3cn(-c4ccc(F)c(Cl)c4)nn3)cc2)CC1,?,-6.0%,i,5.6%,16.4µM*,?
CCOC(=O)C1CCCNC1=O (stereo not drawn),7.7%,13.8%,i,6.2%,0.2%,i
COc1ccc(OC)c2[nH]c(=O)c(CCNC(=O)c3cccs3)cc12,-18.1%,8.9%,i,17.7%,-14.5%,i
O=S(=O)(c1ccc2[nH]c3c(c2c1)CCCC3)N1CCCCC1,?,-5.8%,i,-3.4%,23.1µM*,i
Cc1ccc(OCC(=O)N2CCc3ccccc32)c([N+](=O)[O-])n1,0.3%,18.5%,23.1µM*,17.6%,-3.3%,i
COc1cc(NC(=O)N2CCC(CN3CCOCC3)CC2)cc(OC)c1OC,-19.8%,·,·,·,-13.5%,·
COc1ccccc1NC(=O)c1cccc(S(=O)(=O)N2CCN(Cc3ccccc3)CC2)c1,?,-2.1%,i,-1.3%,?,i
COc1ccc(CNC(=O)CN2C(=O)COc3ccc(S(=O)(=O)NC4CCCC4)cc32)cc1,-1.2%,1.3%,i,0.3%,1.0%,?
CCC1NC(=O)c2cccnc2-n2c1nc1cc(OC)c(OC)cc1c2=O (stereo not drawn),5.8%,0.6%,i,9.2%,-4.3%,i
